Data on five molecules can be found in PubChem BioAssay.

Structures are written as SMILES. Records with an inconclusive call do not appear. Active and inactive are the calls of the source.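 Rule for the calls, unless noted: active = binding below the plate cutoff, the plate median minus 3 SD, with a reading above zero; inconclusive = below the plate cutoff but reading exactly zero; inactive = the rest.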

As a reminder, the inhibition is the drop in the measured response relative to a control, in per cent.

Assay [1] in a line: rapamycin-like changes in RPL19A-GFP expression – cell-based, S. cerevisiae, multiplex flow cytometry, primary screen (AID 1862; in the data active = percent of DMSO control GFP below about 86%;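 note: lower values mimic rapamycin by blocking the RPL19A rise seen in DMSO cells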). The note with it: S. cerevisiae RPL19A-GFP strain, flow cytometry fluorescence, 3 h; at 10 µM; stronger effect = lower value. (Flow cytometry measures light scatter and fluorescence of single cells or particles in a stream.)
Assay [2] is described as follows: TOR pathway GLN3 branch reporter MEP2-GFP changes – S. cerevisiae, multiplex flow cytometry, primary screen (AID 1867;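 active = GFP response, as percent of the DMSO control, above the screen-wide mean plus 3 SD, about 139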;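 note: median GFP channel fluorescence of barcode-gated MEP2-GFP cells measured by flow cytometry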). To be noted: S. cerevisiae MEP2-GFP strain, 3 h, at 10 µM, stronger effect = higher value, 100% means same as DMSO wells.
The nature of assay [3]: TOR pathway RTG branch CIT2 reporter changes – S. cerevisiae, GFP fusion, multiplex flow cytometry, primary screen (AID 1870;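 active = percent response above a set limit, the screen-wide mean plus 3 SD, cut at about 130% in these data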;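 note: barcoded CIT2-GFP strain pooled with four other GFP strains with rapamycin as positive control; median GFP fluorescence per well over plate mean of DMSO wells so 100% = DMSO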). The note with it: S. cerevisiae CIT2-GFP expression, 3 h, at 10 µM, stronger effect = higher value.
Assay [4] in a line: TOR pathway LAP4-GFP level changes – S. cerevisiae, multiplex flow cytometry, primary screen (AID 1873;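 active = GFP signal, as percent of the solvent control, above the screen mean plus 3 SD, about 149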). The note with it: S. cerevisiae LAP4-GFP expression, 3 h, at 10 µM, stronger effect = higher value.
A short description of assay [5]: yeast AGP1-GFP level changes, GLN3 branch – cell-based, multiplex flow cytometry, S. cerevisiae, primary screen (AID 1887;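 active = GFP signal above the screen-wide mean plus 3 SD, that is over about 124.5% of the solvent control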;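 note: AGP1-GFP fusion strain of S. cerevisiae within a five-strain barcoded multiplex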). The note with it: 3 h, at 10 µM, stronger effect = higher value.
The nature of assay [6]: reduced mouse 2C T cell binding to pMHC/ICAM-1 vesicles – MLPCN validation set, flow cytometry, LFA-1/ICAM-1 modulator project, pilot screen (AID 2523;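 active = response below a set limit, under 55% cells CD8-positive and vesicle-bound, and CD8 cells' 90th-percentile brightness under 279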;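 for vesicle binding response: mean PE anti-B7-1 fluorescence of CD8+ cells relative to row control; 100% = QL9-loaded vesicles with DMSO vehicle in the same plate row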). The note with it: 2C mouse CD8+ T cells, at 7 µM, stronger effect = lower value; double positive events: measured here: CD8+/vesicle+ event percentage.
Assay [7] addresses Integrin beta-1 (Homo sapiens) + Integrin alpha-4 (Homo sapiens) (UniProt P13612+P05556). Kind of assay: alpha4beta1 integrin LIBS antibody binding reduction – U937 cells, HUTS-21 mAb, flow cytometry, validation set, VLA-4 allosteric modulator project, pilot screen (AID 2674;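 active = inhibition above 50%, about 3 SD of the validation set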;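 note: antibody binding induced by the VLA-4 ligand LDV present at three times its Kd; 0% = LDV ligand with antibody and no compound and 100% = antibody without LDV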). The note with it: HUTS-21 LIBS mAb binding, at 6.7 µM, stronger effect = higher value, binding induced by LDV ligand.

The nature of assay [8]: calorie-restriction mimetic ROS inhibitors, yeast – validation compound set, pilot screen (AID 2706;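 active = superoxide response below 65% of plate, a cut near 3 SD across the whole screen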;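 note: yeast exposed to compound for one week at 30 degrees C before staining; 100% = mean of all compound wells on the same plate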). To be noted: S. cerevisiae aging, superoxide DHE fluorescence; at 10 µM, stronger effect = lower value.
The target of assay [9] is Beta-adrenergic receptor kinase 1 (Homo sapiens) (UniProt P25098). In words: GRK2 binders displacing RNA aptamer, biochemical, validation, human GRK2, bead flow cytometry (AID 488806;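 active = aptamer binding inhibition above 30%, about 3 SD of noise from non-fluorescent compounds; inactive = inhibition at or below 30%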). To be noted: bead-bound GRK2, FAM-aptamer displacement, at 10 µM, stronger effect = higher value.
Chain of Beta-adrenergic receptor kinase 1 (Homo sapiens) (P25098 whole entry, looked up): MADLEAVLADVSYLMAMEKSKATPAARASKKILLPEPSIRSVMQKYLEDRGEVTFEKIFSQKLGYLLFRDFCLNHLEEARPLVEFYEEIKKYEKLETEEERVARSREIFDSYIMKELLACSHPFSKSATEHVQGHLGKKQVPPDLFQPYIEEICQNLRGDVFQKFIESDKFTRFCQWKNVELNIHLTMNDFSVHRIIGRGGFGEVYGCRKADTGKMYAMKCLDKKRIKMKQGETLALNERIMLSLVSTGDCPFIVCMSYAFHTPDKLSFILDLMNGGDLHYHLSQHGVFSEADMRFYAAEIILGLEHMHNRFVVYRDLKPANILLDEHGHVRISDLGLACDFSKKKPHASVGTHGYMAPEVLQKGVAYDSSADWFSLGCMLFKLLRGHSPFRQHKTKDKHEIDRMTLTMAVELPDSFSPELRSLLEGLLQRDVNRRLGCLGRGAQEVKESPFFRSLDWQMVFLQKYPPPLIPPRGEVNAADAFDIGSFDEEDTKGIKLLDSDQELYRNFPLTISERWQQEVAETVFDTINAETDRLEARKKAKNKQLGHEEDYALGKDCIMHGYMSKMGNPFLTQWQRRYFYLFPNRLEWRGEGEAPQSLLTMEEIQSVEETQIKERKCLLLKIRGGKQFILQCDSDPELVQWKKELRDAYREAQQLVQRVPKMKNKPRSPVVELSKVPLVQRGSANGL
The target of assay [10] is AP-2 complex subunit beta (Homo sapiens) (UniProt P63010). Kind of assay: beta-arrestin/AP2 interaction blockers – biochemical, validation set, GST-AP2 beads, flow cytometry, pilot screen (AID 504541;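 active = inhibition above 54%, about 3 SD of non-fluorescent compounds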;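 note: AP2 carries R879A mutation and is captured from E. coli lysate; bead-bound FITC arrestin peptide fluorescence measuring arrestin peptide binding to AP2; 0% = DMSO wells and 100% = excess unlabeled arrestin peptide control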). To be noted: FITC arrestin peptide, at 10 µM, stronger effect = higher value, AP2 beta2 appendage fragment, R879A mutant.
Chain of AP-2 complex subunit beta (Homo sapiens) (P63010 whole entry, looked up, the tested form may be a part, one chain of several): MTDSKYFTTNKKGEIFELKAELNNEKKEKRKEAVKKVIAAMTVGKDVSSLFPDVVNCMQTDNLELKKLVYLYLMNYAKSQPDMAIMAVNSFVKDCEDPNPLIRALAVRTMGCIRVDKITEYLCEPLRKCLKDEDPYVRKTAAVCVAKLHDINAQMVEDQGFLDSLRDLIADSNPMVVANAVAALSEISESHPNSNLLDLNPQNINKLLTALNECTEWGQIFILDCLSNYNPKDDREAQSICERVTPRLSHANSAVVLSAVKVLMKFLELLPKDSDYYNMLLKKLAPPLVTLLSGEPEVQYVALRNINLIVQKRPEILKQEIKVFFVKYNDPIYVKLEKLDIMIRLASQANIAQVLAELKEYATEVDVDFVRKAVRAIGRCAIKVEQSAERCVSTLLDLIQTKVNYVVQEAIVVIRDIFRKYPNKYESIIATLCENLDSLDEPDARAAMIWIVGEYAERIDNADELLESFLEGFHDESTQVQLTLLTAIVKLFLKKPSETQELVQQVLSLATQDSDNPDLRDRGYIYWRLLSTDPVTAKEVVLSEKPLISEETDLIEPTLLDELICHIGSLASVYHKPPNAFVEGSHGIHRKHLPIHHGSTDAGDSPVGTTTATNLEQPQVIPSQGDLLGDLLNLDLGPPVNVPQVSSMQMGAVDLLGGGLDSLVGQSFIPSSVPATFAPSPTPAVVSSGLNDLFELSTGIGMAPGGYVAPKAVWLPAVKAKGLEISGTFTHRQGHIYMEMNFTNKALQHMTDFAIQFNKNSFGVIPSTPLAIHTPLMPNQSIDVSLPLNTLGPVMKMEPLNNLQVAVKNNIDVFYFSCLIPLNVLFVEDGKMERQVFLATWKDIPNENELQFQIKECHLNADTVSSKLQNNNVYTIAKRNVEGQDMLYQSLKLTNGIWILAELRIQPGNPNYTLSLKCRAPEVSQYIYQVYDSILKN
Assay [11] in a line: cytosolic pH regulators acting via V-ATPase – S. cerevisiae, pHLuorin, HTS validation (AID 504600; in the data active = response above about 15%;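 note: plate controls were DMSO for no effect and reference compound for full effect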). To be noted: V-ATPase proton transport, at 10 µM, stronger effect = higher value.
Assay [12] concerns anti-desmoglein-3 scFv antibody binding to human DSG3. Kind of assay: blockers of pathogenic pemphigus antibody–desmoglein-3 binding – biochemical, validation compound set, bead-based, flow cytometry, pilot screen (AID 588368).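 Note: signal is the median channel fluorescence of bead-bound GFP antibody.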 To be noted: Protein G beads, DSG3-Fc, scFv-GFP binding, at 10 µM, stronger effect = lower value.
Assay [13] in a line: Nile Red efflux blockade in pump-expressing yeast – validation compound set, multiplex, phenotypic, pilot screen (AID 588506;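 active = efflux inhibition above 0.42, the validation set average plus 4 SD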;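 note: Nile Red retained in cells so higher fluorescence means more efflux inhibition; 0 = negative control wells and 1 = enniatin B 25 µM full block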). The note with it: S. cerevisiae pump-expressing triplex, Nile Red efflux flow cytometry; at 10 µM; stronger effect = higher value; the pumps come from Candida albicans.
The target in assay [14] is ATP-binding cassette sub-family B member 6 (Homo sapiens) (UniProt Q9NP58). Kind of assay: blockers of ABCB6-driven porphyrin uptake – K562-ABCB6 cells, flow cytometry, validation set, pilot screen (AID 588550;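 active = inhibition above the screen-wide mean plus 3 SD, about 51%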;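 note: 0% = DMSO wells and 100% = benzethonium chloride 70 µM positive control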). The note with it: K562-ABCB6 porphyrin accumulation, 1 h, at 10 µM, stronger effect = higher value.
Chain of ATP-binding cassette sub-family B member 6 (Homo sapiens) (Q9NP58 whole entry, looked up): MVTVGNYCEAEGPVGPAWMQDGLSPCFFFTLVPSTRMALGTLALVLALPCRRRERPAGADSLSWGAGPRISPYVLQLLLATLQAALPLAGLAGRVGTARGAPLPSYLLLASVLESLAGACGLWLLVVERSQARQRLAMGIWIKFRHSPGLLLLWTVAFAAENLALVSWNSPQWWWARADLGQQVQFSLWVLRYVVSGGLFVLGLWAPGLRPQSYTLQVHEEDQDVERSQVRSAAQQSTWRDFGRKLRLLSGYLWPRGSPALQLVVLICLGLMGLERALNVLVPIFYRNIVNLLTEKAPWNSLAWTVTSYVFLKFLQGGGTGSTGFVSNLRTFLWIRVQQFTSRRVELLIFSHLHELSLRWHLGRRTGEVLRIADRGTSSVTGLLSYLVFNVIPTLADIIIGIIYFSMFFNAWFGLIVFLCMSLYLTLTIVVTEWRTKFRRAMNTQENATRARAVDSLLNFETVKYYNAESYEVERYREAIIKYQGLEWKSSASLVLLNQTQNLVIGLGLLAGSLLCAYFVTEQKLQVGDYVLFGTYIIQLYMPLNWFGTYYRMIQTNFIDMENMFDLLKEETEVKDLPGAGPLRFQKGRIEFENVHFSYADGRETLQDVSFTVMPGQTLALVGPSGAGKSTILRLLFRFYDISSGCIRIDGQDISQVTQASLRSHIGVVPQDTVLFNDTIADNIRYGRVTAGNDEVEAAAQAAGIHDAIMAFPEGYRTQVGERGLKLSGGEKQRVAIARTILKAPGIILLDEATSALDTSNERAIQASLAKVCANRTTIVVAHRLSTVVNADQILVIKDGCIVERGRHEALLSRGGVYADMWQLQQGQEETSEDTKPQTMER
The nature of assay [15]: AML differentiation inducers, ER-HoxA9 marrow cells – cell-based, GFP/MAC1 double positive, flow cytometry, validation set, primary screen (AID 588685;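 active = differentiation response of at least 50%, scaled between solvent and reference control, from cells with both markers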;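 note: compound exposure lasts four days before antibody staining and flow analysis; 0% = DMSO wells and 100% = 5 µM fulvestrant positive control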). To be noted: stronger effect = higher value, normalized: vehicle 0, fulvestrant 100.

Chain of Integrin beta-1 (Homo sapiens) + Integrin alpha-4 (Homo sapiens) (P05556 whole entry, looked up): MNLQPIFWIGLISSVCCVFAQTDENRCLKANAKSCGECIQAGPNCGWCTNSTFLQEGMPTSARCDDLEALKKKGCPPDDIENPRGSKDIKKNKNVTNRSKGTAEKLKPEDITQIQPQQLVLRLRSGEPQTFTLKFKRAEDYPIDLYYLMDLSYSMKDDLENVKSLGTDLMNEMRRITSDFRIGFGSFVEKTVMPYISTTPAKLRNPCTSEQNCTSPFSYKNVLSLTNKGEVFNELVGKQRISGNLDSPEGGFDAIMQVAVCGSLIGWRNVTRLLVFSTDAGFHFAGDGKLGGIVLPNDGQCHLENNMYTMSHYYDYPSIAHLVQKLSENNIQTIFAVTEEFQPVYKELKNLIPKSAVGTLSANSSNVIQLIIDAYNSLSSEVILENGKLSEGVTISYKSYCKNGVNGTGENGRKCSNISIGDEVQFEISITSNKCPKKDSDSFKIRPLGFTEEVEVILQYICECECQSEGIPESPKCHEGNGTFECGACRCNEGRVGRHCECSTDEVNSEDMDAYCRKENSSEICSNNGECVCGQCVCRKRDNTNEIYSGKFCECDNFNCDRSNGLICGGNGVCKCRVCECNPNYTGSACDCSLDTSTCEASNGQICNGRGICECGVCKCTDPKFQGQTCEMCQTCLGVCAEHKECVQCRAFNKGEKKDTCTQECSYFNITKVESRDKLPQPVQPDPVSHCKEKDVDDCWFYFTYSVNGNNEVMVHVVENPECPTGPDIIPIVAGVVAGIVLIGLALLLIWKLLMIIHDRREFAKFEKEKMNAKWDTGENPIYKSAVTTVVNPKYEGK
Chain of Integrin beta-1 (Homo sapiens) + Integrin alpha-4 (Homo sapiens) (P13612 whole entry, looked up): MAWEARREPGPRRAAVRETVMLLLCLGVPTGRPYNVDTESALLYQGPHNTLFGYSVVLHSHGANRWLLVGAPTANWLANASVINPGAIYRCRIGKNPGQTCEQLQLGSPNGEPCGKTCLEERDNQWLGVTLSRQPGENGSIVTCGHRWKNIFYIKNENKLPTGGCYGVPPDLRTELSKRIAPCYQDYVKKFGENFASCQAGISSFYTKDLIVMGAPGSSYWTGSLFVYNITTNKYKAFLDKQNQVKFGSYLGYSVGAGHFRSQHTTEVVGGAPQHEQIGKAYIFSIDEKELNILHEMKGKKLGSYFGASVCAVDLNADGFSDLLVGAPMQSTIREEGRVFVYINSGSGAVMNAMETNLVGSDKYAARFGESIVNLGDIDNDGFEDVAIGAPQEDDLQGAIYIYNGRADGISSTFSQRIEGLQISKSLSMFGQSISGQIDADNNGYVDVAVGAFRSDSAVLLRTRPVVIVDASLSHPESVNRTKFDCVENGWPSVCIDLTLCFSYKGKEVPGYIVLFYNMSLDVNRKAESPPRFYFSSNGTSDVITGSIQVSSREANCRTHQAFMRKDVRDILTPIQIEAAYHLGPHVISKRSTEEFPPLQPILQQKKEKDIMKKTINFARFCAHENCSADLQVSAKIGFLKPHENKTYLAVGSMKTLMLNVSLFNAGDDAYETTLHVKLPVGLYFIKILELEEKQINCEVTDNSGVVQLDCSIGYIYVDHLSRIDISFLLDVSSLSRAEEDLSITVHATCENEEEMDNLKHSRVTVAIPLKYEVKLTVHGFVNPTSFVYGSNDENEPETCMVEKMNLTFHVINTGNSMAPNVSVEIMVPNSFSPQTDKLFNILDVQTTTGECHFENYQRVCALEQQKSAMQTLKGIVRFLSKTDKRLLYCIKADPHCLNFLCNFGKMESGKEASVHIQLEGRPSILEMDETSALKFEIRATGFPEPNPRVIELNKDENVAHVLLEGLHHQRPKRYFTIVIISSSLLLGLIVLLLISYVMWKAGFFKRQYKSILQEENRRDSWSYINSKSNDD

On to `COc1ccc(OC)c(-c2oc3ccccc3c(=O)c2O)c1`, for which the percent of DMSO control GFP in assay [1] was 102% (inactive). Moreover, the GFP response vs DMSO in assay [2] was 96.9% (inactive); in [4], 110% (inactive). For the same molecule, in assay [3], the percent response of DMSO control was 96.9% (inactive). Moreover, in [5], the GFP response, % of DMSO was 101% (inactive). The same molecule had a double positive events in assay [6] of 57%. In addition, the vesicle binding response in [6] was 182% (inactive). Besides, the inhibition in assay [7] was -8.64% (inactive); in assay [10], -1.44% (inactive); in assay [14], -4% (inactive). Besides, in assay [8], the superoxide response (% of plate) was 102% (inactive). Further, the aptamer binding inhibition in assay [9] is 2% (inactive). Besides, the response in assay [11] was 5.05% (inactive). Also, the binding (% of control) in assay [12] is 97.5% (inactive). For the same molecule, the efflux inhibition (fraction of control) in assay [13] is -0.01 (inactive). Besides, in assay [15], the differentiation response is -26% (inactive).
Take `COC(=O)c1cc(=O)c2ccc(OC)cc2o1`: the percent of DMSO control GFP in assay [1] was 99.1% (inactive). For the same molecule, the GFP response vs DMSO was 97.9% (inactive) in assay [2] and 100% (inactive) in assay [4]. The percent response of DMSO control in assay [3] was 111% (inactive). For the same molecule, in assay [5], the GFP response, % of DMSO was 90.9% (inactive). This molecule also came in with a double positive events in assay [6] of 52.9%. For the same molecule, in assay [6], the vesicle binding response is 152% (inactive). Further, the inhibition in assay [7] was 17.5% (inactive); in assay [10] it was -3.93% (inactive); in assay [14] it was 6% (inactive). For the same molecule, the superoxide response (% of plate) in [8] was 94.7% (inactive). In addition, the aptamer binding inhibition in assay [9] is 1% (inactive). In addition, in assay [11], the response was 37.7% (active). For the same molecule, the binding (% of control) in [12] was 101% (inactive). Besides, the efflux inhibition (fraction of control) in [13] is 0.03 (inactive). For the same molecule, the differentiation response in [15] is -11.5% (inactive).
On to `CC(=O)Oc1ccc2occ(/C=N/c3cc(=O)[nH]c(=S)[nH]3)c(=O)c2c1`, for which the percent of DMSO control GFP in assay [1] was 98% (inactive). Moreover, the GFP response vs DMSO in [2] was 102% (inactive); in [4] it was 91.3% (inactive). In [3], the percent response of DMSO control was 96.9% (inactive). The GFP response, % of DMSO in assay [5] is 98.5% (inactive). This molecule also had a double positive events in assay [6] of 66.1%. Also, in assay [6], the vesicle binding response is 181% (inactive). In addition, the inhibition in assay [7] was 7.22% (inactive); in [10], 25.5% (inactive); in assay [14] it was 10% (inactive). In assay [8], the superoxide response (% of plate) was 90.5% (inactive). Besides, in assay [9], the aptamer binding inhibition was 1% (inactive). Moreover, the response in assay [11] was -8.27% (inactive). In addition, the binding (% of control) in assay [12] is 103% (inactive). In addition, the efflux inhibition (fraction of control) in assay [13] is 0.33 (inactive). The differentiation response in assay [15] is 40.2% (inactive).
Regarding `CC(C)C[C@H](NC(=O)[C@@H]1Cc2ccccc2CN1C(=O)OC(C)(C)C)C(=O)NCC1CCC(C(=O)O)CC1` (stereo not given in full), the percent of DMSO control GFP in assay [1] is 99.3% (inactive). For the same molecule, the results for the GFP response vs DMSO in assay [2] and in assay [4] were 95.9% (inactive) and 92.3% (inactive), respectively. Besides, in assay [3], the percent response of DMSO control is 105% (inactive). In addition, in assay [5], the GFP response, % of DMSO is 99.9% (inactive). Moreover, the double positive events in assay [6] is 59.9%. Moreover, the vesicle binding response in [6] is 257% (inactive). Further, the figures for the inhibition in assay [7], in [10] and in assay [14] were 1.62% (inactive), -3.49% (inactive) and 7% (inactive), respectively. For the same molecule, the superoxide response (% of plate) in assay [8] is 93.6% (inactive). Also, the aptamer binding inhibition in [9] was 3% (inactive). In assay [11], the response is -10.3% (inactive). Also, in assay [12], the binding (% of control) was 101% (inactive). Besides, in assay [13], the efflux inhibition (fraction of control) was -0.12 (inactive). Further, in assay [15], the differentiation response was -27.6% (inactive).
For the molecule `C[N+]12CCCCC1C(COC(=O)c1ccc3c(c1)OCO3)CCC2` (stereo not given), the percent of DMSO control GFP in assay [1] is 97.6% (inactive). Also, the GFP response vs DMSO in assay [2] is 96.9% (inactive); in [4], 85.3% (inactive). The percent response of DMSO control in [3] was 97.9% (inactive). For the same molecule, in [5], the GFP response, % of DMSO is 93.9% (inactive). The double positive events in [6] was 62%. In assay [6], the vesicle binding response is 116% (inactive). Further, the inhibition in [7] is 10.9% (inactive); in [10] it was -3.8% (inactive); in assay [14], 12% (inactive). Moreover, the superoxide response (% of plate) in assay [8] was 99.1% (inactive). Moreover, the aptamer binding inhibition in assay [9] is 5% (inactive). Further, the response in [11] was 1.26% (inactive). For the same molecule, the binding (% of control) in [12] was 96.7% (inactive). For the same molecule, the efflux inhibition (fraction of control) in assay [13] is 0.14 (inactive). Further, the differentiation response in assay [15] was -19.6% (inactive).
